Assay results from PubChem BioAssay AID431 (Sanford-Burnham Center for Chemical Genomics, 2006).
Hit rate of the full screen: of about 63,000 compounds, about 1,100 (1.7%) were called active.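 Rule for the calls: active = compounds whose percent cytotoxicity in the single-dose primary screen, scaled between solvent and toxic-drug controls, exceeds 50; inactive = the rest.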 What follows is part of a selection rich in actives, with near analogues and random picks from the rest. Entries with a potency or affinity are not part of this list.

Assay: viability loss of HPDE-C7K cells – cell-based, fluorescence, HTS, primary screen (AID 431);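 note: 0% = DMSO solvent wells and 100% = doxorubicin-treated wells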
Conditions: HPDE-C7K KRASV12 cells, Alamar Blue viability, 48 h; at 10 µM; active compounds read high

Row | Structure (SMILES) | cytotoxicity
1 | CCOC(=O)N1CCN(C(=O)c2ccc3c(c2)sc2nc(-c4ccccc4)cn23)CC1 | 6.1% (inactive)
2 | C=CCn1c(SCC(=O)NCc2ccco2)nc2sc3c(c2c1=O)CCCCC3 | 6% (inactive)
3 | C/C=C/Cn1c(SCc2ccccc2)nc2c1c(=O)[nH]c(=O)n2C | 1.2% (inactive)
4 | Oc1cccc2ccc(Nc3ccccn3)nc12 | 124% (active)
5 | COc1ccc(CCNC(=O)c2ccncc2)cc1OC | -13.2% (inactive)
6 | CCOc1ccccc1Nc1nnc(SCc2ccc(C(=O)OC)o2)s1 | 57.3% (active)
7 | CCOC(=O)C1CCN(c2ncnc3c2oc2ccc(Cl)cc23)CC1 | 6.4% (inactive)
8 | COc1ccc(NC(=O)CNCCC2=CCCCC2)cc1 | -7.1% (inactive)
9 | Cn1c(=O)c2c(nc(NCCCN3CCOCC3)n2Cc2ccc(Cl)cc2)n(C)c1=O | -3.3% (inactive)
10 | CC1C(=O)C(C)C(c2ccc3c(c2)OCO3)NC1c1ccc2c(c1)OCO2 (configuration not stated) | 1.3% (inactive)
11 | Cc1ccc2nc3sc(C(=O)N4CCOCC4)c(N)c3cc2c1 | 5.9% (inactive)
12 | COc1ccc(Cl)cc1NC(=O)CN1CCC(n2nnc3cc(F)ccc32)CC1 | 5.7% (inactive)
13 | CC(/C(O)=C(\C#N)c1nc2ccccc2n1C)N1C(=O)c2ccccc2C1=O (configuration not stated) | 0.7% (inactive)
14 | COc1ccc(-c2oc3ncnc(NCCN4CCOCC4)c3c2-c2ccc(OC)cc2)cc1 | 4% (inactive)
15 | CCOc1ccc(NC(=O)CN2CCN(CC(=O)Nc3ccc4c(c3)OCCO4)CC2)cc1 | -5.7% (inactive)
16 | O=c1c2ccccc2c(/C=N/c2ncn[nH]2)c(O)n1Cc1ccccc1 | 17.3% (inactive)
17 | CSc1ccc(C2C(C#N)=C(N)Oc3c2ccc(=O)c2c(C)oc(C)c32)cc1 (configuration not stated) | -2.3% (inactive)
18 | NC(=O)CN1C(=O)C(O)(CC(=O)c2ccccc2O)c2ccccc21 (configuration not stated) | -20.7% (inactive)
19 | O=c1cc(CN2CCN(c3ccc(F)cc3)CC2)nc2sccn12 | -7.8% (inactive)
20 | CCOC(=O)c1[nH]c2ccc(OCC)cc2c1NC(=O)CN1CCN(c2ccccc2)CC1 | 7.4% (inactive)
21 | Cc1cccnc1Nc1nc(-c2ccc(O)cc2O)cs1 | 78% (active)
22 | COCCN(CCOC)S(=O)(=O)c1ccc(C(=O)Nc2nnc(C)o2)cc1 | -7.3% (inactive)
23 | COc1ccc(C(=O)NCCn2ccc3ccccc32)c(OC)c1 | -8.9% (inactive)
24 | CCOC(=O)c1c(NC(=O)CSc2n[nH]c(N)n2)sc(CC)c1C | 0% (inactive)
25 | CCC(C)N(C(=O)COC(=O)Cc1n[nH]c(=O)c2ccccc12)C1CCS(=O)(=O)C1 (configuration not stated) | -29.5% (inactive)

Row | Structure (SMILES) | cytotoxicity
26 | COC(=O)C(NC(C)=O)(Nc1ccc(Br)cc1)C(=O)OC | 53.3% (active)
27 | O=C(c1ccc2ccccc2c1)N1CCN(c2ccc(O)cc2)CC1 | 65.9% (active)
28 | Cc1ccc(Cl)c(Nc2ccccc2C(=O)O)c1Cl | 67.9% (active)
29 | Cc1nc(CN2CCN(C(=O)NC3(c4ccccc4)CC3)CC2)cs1 | -4.3% (inactive)
30 | COCCn1c(=N)c(C(=O)NCCc2ccccc2)cc2c(=O)n3cccc(C)c3nc21 | -1.7% (inactive)
31 | Cc1cc(-c2ccccc2)nc(N2CCN(c3ccccn3)CC2)n1 | 5.4% (inactive)
32 | COc1nc(Nc2cccc(C(F)(F)F)c2)nc(OC)n1 | 4.6% (inactive)
33 | O=S1(=O)C=C(Sc2nnc(-c3ccccc3)o2)c2ccccc21 | 26.2% (inactive)
34 | Cc1ccc2c(c1)NC(=O)C(CC(=O)NCCN(C)C)O2 (configuration not stated) | -2.3% (inactive)
35 | CCn1c2ccccc2c2cc(C3C(C#N)=C(C)NC(C)=C3C#N)ccc21 | 7.6% (inactive)
36 | COc1ccccc1NC(=O)N(Cc1ccco1)Cc1cc2c(C)ccc(C)c2[nH]c1=O | 33.2% (inactive)
37 | COc1ccc(-c2nnc(NC(=O)c3ccc(S(=O)(=O)N4COCC4(C)C)cc3)o2)cc1 | 14.3% (inactive)
38 | CCCc1cc(=O)n2[nH]c(-c3cc(OC)c(OC)c(OC)c3)nc2n1 | -9.7% (inactive)
39 | Cc1cccc(-n2c(CCCN3C(=O)c4ccccc4C3=O)nc3ccccc3c2=O)n1 | -9.8% (inactive)
40 | Cc1ccc(C(=O)c2coc3ccc(O)c(CN4CCN(C)CC4)c23)cc1 | -9% (inactive)
41 | COC(=O)C(NC(C)=O)(Nc1ccc(Br)cn1)C(F)(F)F (configuration not stated) | 2.3% (inactive)
42 | O=C(c1cccs1)n1cc(C(=S)N2CCOCC2)c2ccccc21 | 10% (inactive)
43 | Cc1cc(C)n2cc(CSc3nnnn3-c3ccccc3C)nc2n1 | -17.4% (inactive)
44 | CC(C)N(C(=O)CSc1nnnn1C1CCCC1)C(C)C | -9.6% (inactive)
45 | Cc1nc(SCC(=O)CC(=O)OC(C)C)c(C#N)c(C)c1C | -4.4% (inactive)
46 | CCOc1ccc2nc(-c3ccccc3)[nH]c2c1 | 57.3% (active)
47 | CCCn1c(SCC(=O)Nc2sc(C)c(C)c2C(=O)OCC)nc2c1c(=O)n(C)c(=O)n2C | 0.3% (inactive)
48 | c1ccc2c(c1)ncn2Cc1nnc2sc(-c3ccncc3)nn12 | 0.8% (inactive)
49 | CCOc1ccc(Cc2nn[nH]n2)cc1 | -19.6% (inactive)
50 | Cc1cc(N2CCN(C(=O)c3ccco3)CC2)n2nc(C)c(-c3ccc(Cl)cc3)c2n1 | 12.8% (inactive)

Row | Structure (SMILES) | cytotoxicity
51 | Cc1cc(C)n(-c2nc3c(c(=O)[nH]c(=O)n3C)n2CCc2ccccc2)n1 | 11.3% (inactive)
52 | O=C(c1cccc(F)c1)N1CCN(c2cccc(Cl)c2)CC1 | 26.8% (inactive)
53 | Cn1c(-c2ccccc2)cnc1SCC(=O)NCc1ccco1 | -16.1% (inactive)
54 | Cc1ccc(CCN2CC(C(=O)NCCCN3CCOCC3)CC2=O)cc1 (configuration not stated) | 2% (inactive)
55 | COc1ccc(-c2cc(C(=O)O)c3ccccc3n2)c(OC)c1 | -13.5% (inactive)
56 | COC(=O)Nc1nc2ccc(Sc3ccccc3)cc2[nH]1 | 57.5% (active)
57 | Cc1cc(O)cc(=O)n1Cc1ccco1 | -8.3% (inactive)
58 | COc1ccc(C(=O)CN2C(=O)NC3(CCCc4ccccc43)C2=O)cc1OC (configuration not stated) | 3.3% (inactive)
59 | C=CCOc1nc2c(c(=O)n(Cc3ccc(Cl)cc3)c(=O)n2C)n1C | -0.2% (inactive)
60 | Cc1c(C(=O)Nc2ccc(C(=O)O)cc2)cnn1C | 7.2% (inactive)
61 | COc1ccccc1NC(=O)CSc1nnc(C)n1Cc1ccccc1 | -12.1% (inactive)
62 | CCOc1ccccc1NC(=O)Cn1nnc(C(=O)NCc2ccco2)c1N | 55.3% (active)
63 | COCCSc1ccccc1C(=O)NCCCn1ccnc1 | -28.4% (inactive)
64 | COc1ccccc1-c1cc(C(F)(F)F)nc(S(=O)(=O)CCCC(=O)N2CCCCC2C)n1 (configuration not stated) | 50.1% (active)
65 | CCn1c2ccccc2c2cc(NC(=O)CSc3nnc(-c4ccccc4OC)n3N)ccc21 | 66% (active)
66 | N#CCCS(=O)(=O)c1nnnn1-c1ccccc1 | 67.8% (active)
67 | Cc1ccc2c(c1)c1ncnc(N3CCOCC3)c1n2C | -7.1% (inactive)
68 | Cc1ccc(NC(=O)CSc2nnc(COc3ccc(C#N)cc3)n2-c2ccccc2)cc1C | -3.3% (inactive)
69 | N#Cc1c(N2CCCC2)nc(N)c2c(N)nc(N3CCCC3)cc12 | -2.8% (inactive)
70 | O=C(Nc1ccccc1C(=O)O)c1ncn[nH]1 | -10% (inactive)
71 | C=CCOC(=O)C1=C(C)NC(SCC(=O)Nc2ccc(C)c(Cl)c2)=C(C#N)C1c1ccco1 (configuration not stated) | -1.3% (inactive)
72 | Cc1noc(C)c1CSc1nnc(-c2ccncc2)n1-c1cccc(Cl)c1C | -13.5% (inactive)
73 | COc1ccc(C2=NOC(Cn3c(Cc4ccc(Cl)cc4)nc4c3c(=O)n(C)c(=O)n4C)C2)cc1 (configuration not stated) | 1.7% (inactive)
74 | O=C(Nc1nnc(-c2ccccc2Cl)o1)c1cccnc1 | 28.8% (inactive)
75 | Cc1nc(SCC(=O)Nc2ccc(C)c(F)c2)c2oc3ccccc3c2n1 | 24.5% (inactive)

Row | Structure (SMILES) | cytotoxicity
76 | COC(=O)COc1ccc(S(=O)(=O)NCCC2=CCCCC2)cc1C | -19.8% (inactive)
77 | Cc1onc(-c2ccccc2Cl)c1C(=O)NCc1ccc(S(N)(=O)=O)cc1 | -0.7% (inactive)
78 | CCN=C(Nc1ccc2c(c1)OCO2)SC1CC(=O)N(c2ccccc2F)C1=O (configuration not stated) | -6% (inactive)
79 | CC(=O)O[C@]1(C(C)=O)CC[C@H]2[C@@H]3C=C(C)C4=CC(=O)CC[C@]4(C)[C@H]3CC[C@@]21C | -15.6% (inactive)
80 | Cc1cc(=O)oc2c(N)c(O)ccc12 | -2.8% (inactive)
81 | Cc1ccc(-c2cc(C(=O)N3CCOCC3)c3ccccc3n2)cc1 | 1.8% (inactive)
82 | CC(=O)O[C@@]12CO[C@@H]1C[C@H](O)[C@@]1(C)C(=O)[C@H](O)C3=C(C)[C@@H](OC(=O)[C@H](O)[C@@H](NC(=O)OC(C)(C)C)c4ccccc4)C[C@](O)([C@@H](OC(=O)c4ccccc4)[C@H]21)C3(C)C | 52.1% (active)
83 | CCOC(=O)CS(=O)(=O)c1ccc2ccccc2c1 | -6.4% (inactive)
84 | Cc1ccc2nc(N3CCC(C(=O)O)CC3)nc(-c3ccccc3)c2c1 | 1% (inactive)
85 | O=C(Nc1ccc2c(c1)OCCO2)C1CCN(C(=O)c2ccc(Br)cc2)CC1 | 4.7% (inactive)
86 | C=CCOC(=O)CCC(=O)Nc1cc(OC)nc(OC)n1 | 51.4% (active)
87 | COc1ccc(-c2[nH]ncc2Oc2ccccc2OC)c(O)c1 | 42.5% (inactive)
88 | c1csc(-c2nn3c(C4COc5ccccc5O4)nnc3s2)c1 (configuration not stated) | -1.6% (inactive)
89 | COc1cccc(C2=NOC(C(=O)NC(C)C)C2)c1 (configuration not stated) | -9.8% (inactive)
90 | COc1cccc(-c2nnc(NC(=O)c3cccc(F)c3)o2)c1 | 44.6% (inactive)
91 | CCOC(=O)CSC1=C(C#N)C(c2ccccc2C)C2=C(CCCC2=O)N1 (configuration not stated) | 0.9% (inactive)
92 | Cc1cn([C@H]2C[C@H](N=[N+]=[N-])[C@@H](CO)O2)c(=O)[nH]c1=O | -5.9% (inactive)
93 | C=CCn1c(=N)c(C(=O)OC)cc2c(=O)n3cccc(C)c3nc21 | -26.9% (inactive)
94 | Cn1c(SCC(=O)NCc2cccs2)nnc1-c1cccs1 | -2.7% (inactive)
95 | CC1(C)Cc2c(c(N3CCCC3)nc3sc4c(N5CCN(CCO)CC5)ncnc4c23)CO1 | 67.8% (active)
96 | CCCCCCc1cc2cc(C(=O)NC)c(=N)oc2cc1O | 30.5% (inactive)
97 | CCOc1cc2c(C#N)c(N3CCOCC3)nc(N)c2c(N)n1 | 22.5% (inactive)
